# In all, about 340,000 compounds went through this assay and about 2,500 (0.74%) were called active. This is one part of a sample in which actives are shown more often than they occur. A number with no mark means an inactive call.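 Rule for the calls: active = inhibition above about 55% (limit read from the data); inactive = the rest.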
# Assay: Gli-Sufu pathway antagonists, primary screen, luciferase luminescence, Sufu-KO-LIGHT cells, uHTS (AID 588413);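 note: 0% = DMSO-treated cells and 100% = wells with medium but no cells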
# Details: Sufu-KO-LIGHT fibroblasts, Gli luciferase reporter luminescence; at 5 µM; active compounds read high
row,SMILES,inhibition
1,COc1cccc2c1C(=O)c1c(O)c3c(c(O)c1C2=O)CC(O)(C(C)=NNC(=O)c1ccc(Cl)c(Cl)c1)CC3OC1CC(N)C(O)C(C)O1 (stereo unspecified),71.2% (active)
2,O=C(NNS(=O)(=O)Cc1ccccc1)c1ccc([N+](=O)[O-])cc1,-11.2%
3,O=C1C=C(c2cc(C(F)(F)F)cc(C(F)(F)F)c2)C[C@@H](c2ccc3c(c2)OCO3)C1,6.64%
4,Cc1ccc(-c2cc(C(=O)NC3CCN(Cc4ccccc4)CC3)c3ccccc3n2)cc1,10.8%
5,Cc1ccc(-c2nc3c(cnn3-c3ccccc3)c(=O)o2)cc1,56.1% (active)
6,Oc1ccc(/C=N/Nc2ccc(C(F)(F)F)cn2)cc1O,75.1% (active)
7,CCOc1ccc(S(=O)(=O)NCc2ccc3c(c2)OCO3)cc1C,-7.28%
8,CC(=O)c1ccc(S(=O)(=O)NCCC(=O)N2CCN(c3ccccn3)CC2)cc1,-5.24%
9,O=C(O)c1ccc(/C=C2\SC(=S)N(NC(=O)c3ccc(Br)cc3)C2=O)cc1,10%
10,CC(C)(C)c1ccc(OC2=CS(=O)(=O)c3ccccc32)cc1,-36.6%
11,O=C(O)CCCn1cc(NC(=O)COc2cccc(Cl)c2)cn1,62.4% (active)
12,c1ccc(Cc2cc[n+](Cc3ccccc3)cc2)cc1,20.7%
13,O=C(Nc1ccccc1C(=O)NCCCn1ccnc1)c1ccc(Cl)cc1Cl,19.3%
14,C=CCn1cc(C(=O)NCc2ccc(Cl)cc2)c(=O)c2cc(S(=O)(=O)N(CC)CC)ccc21,9.9%
15,Cc1ccc2cc(/C=N/Nc3ccc(C(=O)O)cc3)c(Cl)nc2c1,-101%
16,C=CCNC(=S)/N=c1/ccccn1Cc1ccccc1,67.3% (active)
17,CCOC(=O)N(Cc1ccccc1)C1CC1,0.91%
18,O=S(=O)(Nc1ccc2nc(N3CCOCC3)sc2c1)c1ccccc1,-64.9%
19,CN(CC(=O)O)C(=O)c1ccccc1,-17.4%
20,CCCCn1c(SCC(=O)N2CCCC2=O)nc2cc(S(N)(=O)=O)ccc21,5.29%
21,COc1ccc(C2C(C#N)=C(/N=C/N3CCOCC3)OC3=C2C(=O)CC(C)(C)C3)cc1OC (stereo unspecified),1.58%
22,CN1CCN(C(=O)N2c3ccccc3CCc3ccccc32)CC1,0.29%
23,COC(=O)Cc1[nH]n(-c2nc3ccccc3s2)c(=O)c1C(C)=Nc1ccc(OC)cc1,79.5% (active)

row,SMILES,inhibition
1,CC(=O)Cn1cnc2c(cnn2-c2ccccc2)c1=O,-18.4%
2,COc1ccc(-n2c(Cc3cccn3C)nnc2SCC(=O)Nc2cc(C)cc(C)c2)cc1,0.63%
3,O=C(CN1CCCCC1)NC(=O)Nc1ccccc1F,-7.73%
4,Cc1ccsc1C(=O)OCC(=O)c1cc(C)n(CC2CCCO2)c1C (stereo unspecified),72.1% (active)
5,COc1ccccc1CNC(=O)C1CCN(S(C)(=O)=O)CC1,-3.13%
6,Cc1ccccc1NC(=O)NC1(C(=O)N2CCCC2)CCCCC1,44.2%
7,COc1ccc2c(c1)CCNC2Cc1ccc(OC)c(O)c1 (stereo unspecified),7.38%
8,O=C(CSC(=S)N1CCCCC1)c1c(F)cccc1F,-23.9%
9,NC(=S)NN=C1CCCC(C(F)(F)F)C1 (stereo unspecified),4.43%
10,C/C(N)=C(\C#N)C(=O)NCCc1ccccn1,-1.25%
11,Cc1ccc(S(=O)(=O)NCCC(=O)NC2CCN(Cc3ccccc3)CC2)cc1,3.57%
12,CC(C)(C)OC(=O)C[C@@H]1C/C=C\C[C@@H](CC(=O)N[C@H](CO)Cc2ccccc2)C(=O)NC[C@@H](c2ccccc2)OC1=O,-21.7%
13,COc1ccc(-n2nnc3c(=O)n(CC(=O)OCc4ccccc4)cnc32)cc1,1.46%
14,COc1ccc(NC(=O)/C(N=Nc2cccc(S(=O)(=O)Nc3ccc(SC(F)F)cc3)c2)=C(\C)O)cc1,-4.13%
15,CCC(=C/c1sc2ccc3ccccc3c2[n+]1C)/C=C1\Sc2ccc3ccccc3c2N1C,64.2% (active)
16,CCCN(CCC)C(=S)Nc1cc(C(=O)OC)ccc1C(=O)OC,1.47%
17,CN1C(CC(=O)Nc2ccc(Br)cc2)c2ccccc2CC1(C)C (stereo unspecified),75.8% (active)
18,COc1ccc(/C(C)=N\NC(=O)c2ccc(-c3ccccc3)cc2)c(F)c1,2.32%
19,CC1(C)CC(=O)NC=C(c2ccccc2)C1,1.28%
20,CC1=C(C(=O)NC2CC(C)(C)Cc3c2cnn3-c2ccc(C)cc2)OCCO1 (stereo unspecified),13.4%
21,Cn1c(=O)n(C)c2cc(CNc3ccc(N4CCOCC4)c(C(=O)O)c3)ccc21,5.36%
22,CCn1c(/C=C/c2ccc([N+](=O)[O-])o2)nc2ccccc2c1=O,80% (active)
23,COc1cccc(-n2cc3c(c2-c2ccccc2)c(=O)n(C)c(=O)n3C)c1,1.34%

# — PubChem BioAssay AID588413 (Sanford-Burnham Center for Chemical Genomics, 2011)
